Source: PubChem
Only some compounds are listed: those with a hit (about 1.2% of all), similar ones and a draw of the others.
FadD28 binding = inhibitors of Mycobacterium tuberculosis FadD28 bisubstrate binding. inhibition, % at 12.5 µM. AID 588549. actives 0.22% (n = 360,000). FadD28 bisubstrate probe binding, fluorescence polarization; in the data active = inhibition above about 8.5%, passing the limit was not always enough
PrP UTR inh = inhibition of PrP 5' UTR reporter expression; cell-based PrP 5' UTR mRNA reporter, plate reader; inhibition, % (test concentration not listed); actives 0.35% (n = 340,000); AID 488862; in the data active = inhibition above about 52%; also: 0 = median of the neutral control wells
PriA SSB inh = blocks PriA binding to SSB C-terminal tail | AlphaScreen SSBct-PriA binding, biotinylated peptide | inhibition, % at 33 µM | actives 0.6% (n = 430,000) | AID 1272365; in the data active = inhibition mostly above about 37%, no sharp cut-off; inactive = mostly below about 20%;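 also: plate controls were negative control peptide for no effect and reference peptide for full effect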
PrPC surface inh = reduces human prion protein on the cell surface; P04156; cell surface PrPC, TR-FRET read-out; inhibition, % at 13.8 µM; actives 0.43% (n = 370,000); AID 720596; in the data active = inhibition above about 24%; also: 0% = median of the test wells and 100% = reference compound wells
Rv3671c inh = inhibitors of M. tuberculosis serine protease Rv3671c; P9WHR9; inhibition, % at 5.96 µM; actives 0.048% (n = 320,000); in the data active = inhibition above about 38%;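 also: extracellular domain of Rv3671c used as enzyme; 0% = enzyme with DMSO and 100% = no enzyme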
Mtb UGM inh = inhibitors of M. tuberculosis UDP-galactopyranose mutase | P9WIQ1 | purified UGM, fluorescence polarization probe displacement | inhibition, % at 10 µM | actives 0.06% (n = 320,000) | AID 504406; in the data active = inhibition above about 10%, passing the limit was not always enough
Target sequence (P9WIQ1 whole entry, looked up): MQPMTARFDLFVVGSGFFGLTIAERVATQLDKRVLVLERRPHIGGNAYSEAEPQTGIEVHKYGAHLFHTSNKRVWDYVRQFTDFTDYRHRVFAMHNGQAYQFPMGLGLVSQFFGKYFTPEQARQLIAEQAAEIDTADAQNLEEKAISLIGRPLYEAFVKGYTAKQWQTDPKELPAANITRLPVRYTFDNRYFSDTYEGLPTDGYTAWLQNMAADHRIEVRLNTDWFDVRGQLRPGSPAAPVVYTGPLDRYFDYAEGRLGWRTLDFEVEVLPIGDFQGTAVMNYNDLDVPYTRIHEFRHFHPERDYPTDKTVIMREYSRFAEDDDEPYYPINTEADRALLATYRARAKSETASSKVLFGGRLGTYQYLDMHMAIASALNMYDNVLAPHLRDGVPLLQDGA
PrPC TRFRET cf = confirmation of inhibitors of cell surface human prion protein; AID 743200; shares compounds with PrPC surface inh; actives 65% (n = 1,500); inhibition, % at 13.8 µM; cell surface PrPC level, TR-FRET; in the data active = inhibition above about 25%
LD9 tox = LD9 cell cytotoxicity, PrPc inhibitor counter-screen; shares compounds with PrPC surface inh; LD9 cells cytotoxicity, luminescence viability; inhibition, % at 13.8 µM; actives 29% (n = 1,500); in the data active = inhibition above about 9.5%
Starred values were filed as active, the others as inactive; nt = no result given; + = active, no number.

SMILES	FadD28 binding	PrP UTR inh	PriA SSB inh	PrPC surface inh	Rv3671c inh	Mtb UGM inh	PrPC TRFRET cf	LD9 tox
CCCC(=O)NCCc1ccc2c(c1)CCCN2CCC	nt	nt	28	nt	nt	nt	nt	nt
O=C(N1CCC(Oc2ncccc2Br)CC1)C1(c2ccccc2)CCOCC1	nt	nt	-27	nt	nt	nt	nt	nt
Cc1ccc2c(c1)[C@H]1[C@H](CO2)[C@H](c2ccccc2)[C@]2(C)C(=O)Nc3ccc(F)cc3C(=O)N12	-7	-15	0	5	nt	nt	nt	nt
COc1cc2nc(CN3CC=C(c4ccccc4)CC3)[nH]c(=O)c2cc1OC	-5	-19	-8	24*	9	2	47*	25*
O=C(NC(Cc1c[nH]c2ccccc12)C(=O)O)c1ccc2c(c1)OCO2 (centres undefined)	-1	-4	-1	-3	6	2	nt	nt
COC(=O)[C@H](Cc1c[nH]c2ccccc12)NC(=O)Cc1c[nH]c2ccccc12	-5	-18	18	8	-3	0	nt	nt
CC(C)N1CCc2c(sc(NC(=O)C3CCCCC3)c2C(N)=O)C1	-2	-19	-2	32*	-5	4	8	3
Cc1ccc(Sc2c(O)c3ccccc3n(C)c2=O)cc1	-1	-5	-10	45*	nt	nt	59*	-11
CC(=O)c1sc(C(C)(C)C)cc1NC(=O)c1ccccc1C(=O)O	-3	3	6	36*	14	2	81*	-1
CCN(CC)S(=O)(=O)c1cc(C(=O)Nc2ccncc2)ccc1Cl	0	-1	-17	26*	-7	1	20	17*
CN1CCN(c2ccc([N+](=O)[O-])cc2C(=O)N2CCOCC2)CC1	-2	-2	-27	-11	5	0	nt	nt
O=C(COc1ccc(C=NNC(=O)c2ccccc2O)cc1)Nc1ccc([N+](=O)[O-])cc1	nt	nt	-6	nt	nt	nt	nt	nt
CC(C)c1ccc(/C=C/C(=O)c2nc3ccccc3s2)cc1	nt	nt	0	nt	nt	nt	nt	nt
CN1C[C@@H](NC(=O)c2ccccc2Cl)CC1=O	nt	nt	-2	nt	nt	nt	nt	nt
CCOC(=O)C(C)Sc1nc(-c2cccs2)ccc1C#N (centres undefined)	-8	-29	-26	28*	-6	-1	43*	-4
CCn1c(=O)c(C(=O)NCc2ccccn2)c(O)c2ccccc21	0	-10	-7	30*	-12	-2	40*	-5
CCC(=O)N1CCc2ccc(NC(=O)COc3ccc(Cl)cc3)cc2C1	nt	nt	7	nt	nt	nt	nt	nt
COc1ccc2c(c1)c(/C=N/Nc1nc3ccccc3[nH]1)c(C)n2C	2	-50	+	25*	37	1	6	27*
Cc1ccc(Cn2c(SCC(=O)N3CC(=O)Nc4ccccc43)nc3ccccc3c2=O)cc1	-12	-34	-19	29*	-29	-2	45*	-2
Cc1[nH]c(=O)c(C#N)c(C)c1CSc1ncccn1	-2	1	-8	29*	-4	5	25*	-3
CC(=O)N1CCCc2cc(S(=O)(=O)N3CCCC(C(=O)N4CCN(c5cc(C)ccc5C)CC4)C3)ccc21 (centres undefined)	-2	12	-4	25*	2	2	21	9.3*
CC(=O)Nc1ccc(-c2ccnc(-c3ccc(NC(C)=O)cc3)n2)cc1	-1	-17	-4	58*	-7	4	56*	-5
CC(C)c1ccc(CC(=O)Nc2nnc(Cc3cccs3)o2)cc1	nt	nt	15	nt	nt	nt	nt	nt
O=C(c1cc(COc2ccc3ncccc3c2)on1)N1CCCC1	0	-2	-5	42*	6	0	42*	9
CCOC(=O)c1ccc(Oc2coc3cc(OCc4ccccc4F)ccc3c2=O)cc1	nt	nt	-1	nt	nt	nt	nt	nt
SMILES	FadD28 binding	PrP UTR inh	PriA SSB inh	PrPC surface inh	Rv3671c inh	Mtb UGM inh	PrPC TRFRET cf	LD9 tox
Cc1nc(SC(C)c2ccccc2)[nH]c(=O)c1CC(=O)Nc1ccc(F)c(F)c1 (centres undefined)	nt	nt	0	nt	nt	nt	nt	nt
CN1CCN(c2ccc([N+](=O)[O-])cc2C(=O)c2ccc(Br)cc2)CC1	-2	-32	-8	-15	0	-4	nt	nt
COc1ccc(/C=N/NC2=NS(=O)(=O)c3ccccc32)cc1	0	-17	nt	1	-3	-5	nt	nt
CCOCCn1c(=NC(=O)CC)sc2cc(NC(C)=O)ccc21	nt	nt	5	nt	nt	nt	nt	nt
COc1ccc(OCCNC(=O)c2ccc3nc(C)c(N(C)C(=O)CCc4ccccc4)n3c2)cc1	-4	nt	nt	59*	nt	nt	-3	0
CCN(CC)S(=O)(=O)c1ccc(C(=O)NCc2ccc3c(c2)cc(C)n3C)cc1	-1	-18	20	36*	7	-2	2	-2
Clc1cccc(Cc2c(-c3ccco3)nc3ccc(Br)cn23)c1	-2	nt	nt	42*	nt	nt	51*	-4
Brc1ccc(-c2ccc(CNCc3ccccn3)o2)cc1	-2	-9	23	30*	2	-1	49*	-3
COc1cc(C=NO)nc(-c2ccccn2)c1	-4	44	83*	37*	nt	nt	33*	22*
Clc1nc(-c2ccccn2)nc2ccccc12	nt	nt	42	nt	nt	nt	nt	nt
N#Cc1c(SCC(=O)Nc2nccs2)sc2c(O)cc(=O)[nH]c12	3	-32	-1	2	-14	3	nt	nt
CCOc1ccc2nc(NC(=O)c3snnc3CC)sc2c1	nt	nt	2	nt	nt	nt	nt	nt
Cc1cc2cc(CNC(=O)c3cccs3)ccc2n1C	0	-30	17	35*	2	0	17	3
NC(CCc1ccccc1)c1csc(NC(=O)Nc2ccccc2Oc2ccccc2)n1 (centres undefined)	-2	nt	nt	50*	nt	nt	34*	3
Cc1cc(C(=O)CSc2nc3ccccc3[nH]2)c(C)n1CC1CCCO1 (centres undefined)	0	9	11	44*	2	-1	34*	38*
COc1cc(C(=O)NC2CCCCN(Cc3cccc(C(F)(F)F)c3)C2=O)cc(OC)c1OC (centres undefined)	nt	nt	nt	49*	nt	nt	8	-7
NC(N)=N/N=C/c1cn(-c2ccccc2)nc1-c1cccs1	-18	-8	nt	27*	-3	-2	3	60*
CCC1=NN2C(=N)/C(=C/c3c(C)nn(-c4ccccc4)c3Cl)C(=O)N=C2S1	-1	5	3	-7	-7	0	nt	nt
O=C(Nc1cccc(Cl)c1)Nc1ccc2c(c1)OCO2	-1	-95	12	32*	-2	-4	31*	-3
